# PLC-beta3 inh: PLC-beta3 (human) inhibition, primary screen | Q01970 | actives 0.18% (n = 370,000) | inhibition, % at 12.2 µM | Purified PLC-beta3, fluorogenic substrate, fluorescence | AID 720704; in the data active = inhibition above about 11%;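 also: 0% = median of compound wells on plate and 100% = full blocker control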
# ADAM10 inh: inhibitors of human ADAM10 | O14672 | AID 720582 | recombinant ADAM10, EDANS/DABCYL FRET peptide cleavage, 3 h | inhibition, % at 7 µM | actives 0.62% (n = 370,000);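 active = inhibition above a per-campaign cutoff equal to the mean of compounds falling between control-based bounds plus 3 SD, cut at about 20% in these data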;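 also: 0% = DMSO wells while the 100% control is not disclosed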
# ADAM17 inh: ADAM17 inhibition, QFRET primary screen. P78536. recombinant ADAM17, EDANS/DABCYL FRET peptide cleavage. inhibition, % at 6.95 µM. actives 0.83% (n = 370,000). AID 720648;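 active = inhibition above the mean of compounds lying between control limits plus 3 SD, set per campaign, cut at about 8.5% in these data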;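 also: 0% = DMSO-only wells as the low control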
# HGIII-sPLA2 inh: Blocks human group III sPLA2 activity. Q9NZ20. QFRET BODIPY PC-A2 liposome hydrolysis, fluorescence. inhibition, % at 12.2 µM. actives 0.56% (n = 370,000);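 active = inhibition above mean plus 3 SD of compounds lying within the high and low control bounds, cut at about 19% in these data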;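 also: 0% = median of test compound wells and 100% = no enzyme DMSO wells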
# PLCg1 inh: inhibitors of human phospholipase C gamma1; P19174; purified PLC-gamma1, fluorogenic substrate, fluorescence; inhibition, % at 12.2 µM; actives 0.84% (n = 370,000); in the data active = inhibition above about 9.5%
# Target sequence (P19174 whole entry, looked up): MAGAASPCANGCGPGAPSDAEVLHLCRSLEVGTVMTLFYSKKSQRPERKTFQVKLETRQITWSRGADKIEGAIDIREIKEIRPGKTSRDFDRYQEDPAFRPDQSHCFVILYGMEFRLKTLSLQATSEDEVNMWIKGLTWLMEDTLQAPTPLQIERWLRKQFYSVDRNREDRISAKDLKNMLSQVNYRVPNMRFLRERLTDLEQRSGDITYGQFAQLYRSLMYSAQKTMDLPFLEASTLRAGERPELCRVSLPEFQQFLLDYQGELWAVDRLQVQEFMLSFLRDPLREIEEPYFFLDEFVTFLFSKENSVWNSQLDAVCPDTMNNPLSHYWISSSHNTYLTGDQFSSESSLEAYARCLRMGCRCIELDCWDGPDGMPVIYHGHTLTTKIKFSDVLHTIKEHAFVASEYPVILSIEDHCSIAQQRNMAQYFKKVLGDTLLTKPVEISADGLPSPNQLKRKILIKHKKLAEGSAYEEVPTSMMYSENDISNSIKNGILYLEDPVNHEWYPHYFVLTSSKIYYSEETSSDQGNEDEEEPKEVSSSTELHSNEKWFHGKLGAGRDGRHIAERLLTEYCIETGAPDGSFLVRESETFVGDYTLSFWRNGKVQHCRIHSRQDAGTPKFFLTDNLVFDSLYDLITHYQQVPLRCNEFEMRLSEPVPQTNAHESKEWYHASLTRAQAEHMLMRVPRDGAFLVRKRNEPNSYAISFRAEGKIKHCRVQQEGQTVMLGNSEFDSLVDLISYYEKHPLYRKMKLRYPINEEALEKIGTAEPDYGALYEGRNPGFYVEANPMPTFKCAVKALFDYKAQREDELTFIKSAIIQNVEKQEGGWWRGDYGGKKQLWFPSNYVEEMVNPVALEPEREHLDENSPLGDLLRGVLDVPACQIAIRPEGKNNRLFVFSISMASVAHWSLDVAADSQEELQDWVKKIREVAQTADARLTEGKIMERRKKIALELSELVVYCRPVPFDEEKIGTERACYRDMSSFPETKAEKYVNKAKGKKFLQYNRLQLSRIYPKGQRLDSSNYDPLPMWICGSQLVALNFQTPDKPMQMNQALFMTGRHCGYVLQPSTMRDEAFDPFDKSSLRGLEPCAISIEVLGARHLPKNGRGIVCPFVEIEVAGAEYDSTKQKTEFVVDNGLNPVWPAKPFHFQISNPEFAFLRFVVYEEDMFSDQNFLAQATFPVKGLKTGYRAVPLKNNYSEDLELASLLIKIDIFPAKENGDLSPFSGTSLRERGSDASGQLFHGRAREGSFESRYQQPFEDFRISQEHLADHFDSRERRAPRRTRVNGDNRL
# proKLK7 act: activates the human kallikrein-7 zymogen | P49862 | purified proKLK7, EDANS-DABCYL substrate fluorescence; 100% is mature enzyme control, 0% vehicle | activation, % at 7 µM | actives 0.9% (n = 370,000);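 active = activation above the mean of all tested compounds plus 3 SD, computed per campaign excluding outliers beyond control limits, cut at about 13% in these data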
# ADAM10 confirm: human ADAM10 inhibition, confirmation; ADAM10 QFRET peptide cleavage, EDANS fluorescence; inhibition, % at 6.95 µM; actives 1% (n = 2,100); shares compounds with ADAM10 inh;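 active = inhibition above about 20% chosen separately for each screening run, limit read from the data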;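 also: 0% = DMSO wells and 100% = marimastat wells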
# ADAM17 counter: ADAM17 inhibition, counter-screen for ADAM10 exosite hits; shares compounds with ADAM10 inh; ADAM17 QFRET peptide cleavage, EDANS fluorescence; inhibition, % at 6.95 µM; actives 0.5% (n = 2,100); AID 743214;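 active = mean triplicate inhibition above the solvent-only control wells' mean plus 3 SD, cut at about 12% in these data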;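 also: 0% = DMSO wells and 100% = marimastat wells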
# ADAM10 ctr: inhibits human ADAM10 in ADAM17 exosite counter-screen; shares compounds with ADAM17 inh; recombinant ADAM10, EDANS/DABCYL FRET peptide cleavage, 3 h; inhibition, % at 6.95 µM; actives 47% (n = 2,900); AID 743256;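 active = mean inhibition over the triplicate runs exceeds the activity threshold set in the earlier primary screen, cut at about 20% in these data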;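 also: 0% = DMSO wells and 100% = marimastat wells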
# ADAM17 confirm: human ADAM17 inhibition, confirmation | inhibition, % at 6.95 µM | actives 65% (n = 2,900) | recombinant ADAM17, EDANS/DABCYL QFRET peptide cleavage | shares compounds with ADAM17 inh;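 active = mean inhibition across replicates above the hit cutoff set in the primary screen, cut at about 8.5% in these data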;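 also: 0% = DMSO wells and 100% = marimastat wells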
# * marks the source's active call; other numbers are inactive results; . = not tested or not shown. Most compounds without a hit are left out; they make up all but 3.4% or so of the library.
SMILES,PLC-beta3 inh,ADAM10 inh,ADAM17 inh,HGIII-sPLA2 inh,PLCg1 inh,proKLK7 act,ADAM10 confirm,ADAM17 counter,ADAM10 ctr,ADAM17 confirm
COc1ccc([C@@H]2[C@@H]3C(=O)N(C(C)(C)C)C(=O)[C@@H]3[C@]3(C)C(=O)N(c4cccc(Cl)c4)C(=O)N23)cc1,3.2,11.5,1.4,-39.0,-0.9,0.3,.,.,.,.
CC(C)C[C@H](NC(=O)c1nc[nH]c1C(=O)NC1CCN(C(=O)OC(C)(C)C)CC1)C(=O)OCc1ccccc1,10.3,37.1*,15.8*,-5.6,8.1,0.5,8.6,2.7,29.4*,16.0*
CC(=O)c1ccc(N2CCN(C(=O)c3cc(S(=O)(=O)N4CCOCC4)ccc3C)CC2)cc1,-11.5,-18.6,-4.6,3.2,-5.0,1.2,.,.,.,.
CSc1ccccc1OCc1cc(C(=O)N2CCc3[nH]cnc3C2c2ccccn2)no1 (stereo unspecified),-11.1,25.3*,10.9*,-0.7,3.8,-0.8,8.0,3.5,-1.3,2.4
OC(COCC(F)(F)C(F)(F)C(F)(F)C(F)F)Cn1c2ccccc2c2ccccc21 (stereo unspecified),-49.9,34.0*,14.7*,-14.1,-3.9,-1.8,12.1,5.4,29.2*,19.1*
O=C(CNC(=O)c1[nH]cnc1C(=O)NC(c1ccccc1)c1ccccc1)OCc1ccccc1,1.4,21.1*,11.0*,-10.0,4.9,-0.2,8.7,3.3,28.9*,13.1*
Cc1ccc(-n2c(SCC(=O)Nc3ccc(S(=O)(=O)Nc4cc(C)nc(C)n4)cc3)nnc2-c2ccncc2)cc1,-13.7,-17.6,-4.8,-75.1,-10.8,0.0,.,.,.,.
O=C(Nc1cccc(Cl)c1)c1cc(S(=O)(=O)NCCc2ccc(Cl)cc2)ccc1F,-4.1,28.9*,13.1*,-24.2,-1.1,0.1,11.1,4.3,34.1*,17.4*
Cc1cc(C)cc(NS(=O)(=O)c2ccc3c(c2)C(C)(C)C(=O)N3C)c1,3.7,-0.4,0.6,9.1,3.3,0.1,.,.,.,.
COC(=O)CN1C(=S)N(Cc2ccccc2)C(=O)C1CC(=O)Nc1ccc(Br)cc1 (stereo unspecified),8.1,23.4*,11.9*,-27.0,1.2,-0.1,4.0,1.3,26.6*,12.6*
CCNC(=O)C1Cc2ccccc2CN1S(=O)(=O)c1ccc(F)cc1 (stereo unspecified),0.2,1.4,-0.2,3.1,7.1,0.4,.,.,.,.
O=S(=O)(c1c(F)cccc1F)N(CCc1ccc(F)cc1)C[C@@H](O)COCc1ccccc1,6.7,27.2*,15.2*,-35.1,3.5,0.3,6.8,1.1,39.1*,19.1*
C[C@H](NC(=O)c1nc[nH]c1C(=O)N[C@@H](CCCCNC(=O)OC(C)(C)C)C(=O)OC(C)(C)C)C(=O)OCc1ccccc1,4.0,29.3*,15.1*,-9.7,2.9,-0.2,5.8,1.2,41.8*,23.1*
CC(/C=C1\SC(=O)N(CC(=O)Nc2cccc(O)c2)C1=O)=C\c1ccccc1,-2.4,28.6*,13.0*,-37.5,-1.3,-1.0,11.6,4.3,23.5*,14.6*
COC(=O)C1=C(C)N(C)C(=NCC2CC2)NC1c1ccccc1C(F)(F)F (stereo unspecified),-2.6,-12.0,-8.4,9.8,2.2,-0.3,.,.,.,.
Cc1cccc(C2=NN(c3ccc(Br)cc3)[C@@H](C(=O)N3CCOC3=O)[C@@H]2C)c1,-180.3,-282.7,-84.3,-15.7,-129.3,-13.0,.,.,.,.
CCc1ccccc1NC(=O)CN1C(=O)c2ccccc2S1(=O)=O,1.8,1.1,-1.8,7.2,2.8,-0.2,.,.,.,.
COc1ccc(N2CCN(C(=O)C3CCN(S(=O)(=O)c4ccc5c(c4)CC(C)N5C(=O)C4CC4)CC3)CC2)cc1 (stereo unspecified),-2.4,8.8,5.4,-21.4,0.9,0.3,.,.,.,.
c1coc(-c2ccnc3nc(-n4cccc4)nn23)c1,-36.0,-102.5,-40.2,-0.1,-32.4,-0.1,.,.,.,.
C=CC(=O)N1C/C(=C/c2ccc(F)cc2)C(=O)/C(=C\c2ccc(F)cc2)C1,-30.6,20.2*,10.6*,-12.7,-14.1,0.2,2.8,0.5,21.1*,14.2*
Cc1cccc(NC(=O)c2nc[nH]c2C(=O)N[C@@H](C)c2ccccc2)c1,-31.9,26.2*,10.0*,-7.5,2.5,0.1,8.6,2.8,29.1*,14.6*
O=Cc1cn(-c2ccccc2)nc1-c1cc2c(ccc3ccccc32)oc1=O,-17.7,-216.2,-72.2,11.9,-18.0,-7.1,.,.,.,.
CCOc1ccc(C(=O)Nc2nnc(NC(=S)Nc3ccccc3)s2)cc1,-6.1,10.3,5.6,6.4,2.2,0.0,.,.,.,.
CCCCS(=O)(=O)N1CCCc2nc(CC)c(CC)cc21,-4.6,-9.4,-6.1,5.2,-3.6,0.1,.,.,.,.
CCn1nc([N+](=O)[O-])c(C(C#N)c2nc3cc(C(F)(F)F)ccc3s2)c(Cl)c1=O (stereo unspecified),4.3,27.6*,11.0*,-34.0,1.6,-0.3,4.8,2.9,22.8*,13.7*
CC1CCN(c2ccc(C(=O)Nc3ccc4c(c3)OCO4)cc2[N+](=O)[O-])CC1,6.9,20.4*,8.7*,-4.5,3.8,0.3,6.4,2.1,30.1*,15.6*
CN(Cc1ccccc1)C(=O)c1[nH]cnc1C(=O)Nc1ccccc1,3.3,5.3,4.5,-22.5,-1.0,0.3,.,.,.,.
CCN(C(=O)c1cccs1)c1nnc(-c2ccncc2)s1,-5.7,-28.8,-15.5,-0.1,-5.4,10.2,.,.,.,.
Cc1cc(C)c2nc(N3C(=O)C(O)=C(C(=O)c4ccco4)C3c3ccc(O)cc3)sc2c1 (stereo unspecified),-77.5,3.1,0.1,-33.3,-47.5,-0.5,.,.,.,.
COc1ccc(C(=O)Nc2ccc(OCC(F)(F)C(F)F)c(C(F)(F)F)c2)cc1OC,-0.1,25.8*,9.0*,-3.8,-3.2,-0.1,2.8,0.5,51.6*,20.5*

# Screens deposited in PubChem by The Scripps Research Institute Molecular Screening Center.
